The full data set covers some 7,900 targets. This sample favours those with a hit. About 0.6% of all pairs of compound and target were hits. A number with no mark means an inactive call.
Legend:
Experiment in all cases: log2 fold change, soluble protein after heating vs DMSO (PISA); higher = thermal stabilisation; K562 cells, 10 uM, 30 min; active = over 0.2 and 3.5 SD of the protein, either way, in both replicates (recomputed)
[1] = compound: COC1=CC=C(C=C1)CN2C=CC3=C2C=C(C=C3)C(=O)NO
Outline: (§1)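 Soluble protein was defined as the supernatant after 21,000xg for 90 min. It came from K562 cells at 2×10^6 cells/mL given 10 μM compound for 30 min, heated in aliquots for 3 min across 48°C-58°C, pooled, and extracted in PBS with 0.5% NP-40 at 4°C, and was quantified by TMTpro 16plex LC-MS/MS with equalised channel sums. Thermal stability against control samples, from duplicates, is reported as log2 fold change.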

filanesib = compound: CON(C)C(=O)N1N=C(c2cc(F)ccc2F)S[C@@]1(CCCN)c1ccccc1 [filanesib]
Outline: as §1

zotarolimus = compound: CO[C@H]1C[C@@H]2CC[C@@H](C)[C@@](O)(O2)C(=O)C(=O)N2CCCC[C@H]2C(=O)O[C@H]([C@H](C)C[C@@H]2CC[C@H](n3cnnn3)[C@H](OC)C2)CC(=O)[C@H](C)/C=C(\C)[C@@H](O)[C@@H](OC)C(=O)[C@H](C)C[C@H](C)/C=C/C=C/C=C/1C [zotarolimus]
Outline: as §1

idasanutlin = compound: COc1cc(C(=O)O)ccc1NC(=O)[C@@H]1N[C@@H](CC(C)(C)C)[C@](C#N)(c2ccc(Cl)cc2F)[C@H]1c1cccc(Cl)c1F [idasanutlin]
Outline: as §1

alisertib = compound: COc1cc(Nc2ncc3c(n2)-c2ccc(Cl)cc2C(c2c(F)cccc2OC)=NC3)ccc1C(=O)O [alisertib]
Outline: as §1

[2] = compound: COc1cc2nc(-c3cc(F)ccc3O)nc(N[C@@H]3CNC[C@H]3C(C)(C)O)c2cc1OC
Outline: as §1

gefitinib = compound: COc1cc2ncnc(Nc3ccc(F)c(Cl)c3)c2cc1OCCCN1CCOCC1 [gefitinib]
Outline: as §1

[3] = compound: COc1cccc2cc(-c3nc([C@H]4CC[C@H](C(=O)O)CC4)n4ncnc(N)c34)[nH]c12
Outline: as §1

lapatinib = compound: CS(=O)(=O)CCNCc1ccc(-c2ccc3ncnc(Nc4ccc(OCc5cccc(F)c5)c(Cl)c4)c3c2)o1 [lapatinib]
Outline: as §1

pictilisib = compound: CS(=O)(=O)N1CCN(Cc2cc3nc(-c4cccc5[nH]ncc45)nc(N4CCOCC4)c3s2)CC1 [pictilisib]
Outline: as §1

Sequence of UniProt Q16385 (Q16385 whole entry, looked up): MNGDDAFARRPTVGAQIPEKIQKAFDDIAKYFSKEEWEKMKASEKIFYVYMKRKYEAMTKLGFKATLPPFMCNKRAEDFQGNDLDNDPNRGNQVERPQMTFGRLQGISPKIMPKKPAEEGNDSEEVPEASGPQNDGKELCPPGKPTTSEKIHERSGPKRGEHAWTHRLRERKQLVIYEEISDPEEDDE
Sequence of UniProt Q9NS93 (Q9NS93 whole entry, looked up): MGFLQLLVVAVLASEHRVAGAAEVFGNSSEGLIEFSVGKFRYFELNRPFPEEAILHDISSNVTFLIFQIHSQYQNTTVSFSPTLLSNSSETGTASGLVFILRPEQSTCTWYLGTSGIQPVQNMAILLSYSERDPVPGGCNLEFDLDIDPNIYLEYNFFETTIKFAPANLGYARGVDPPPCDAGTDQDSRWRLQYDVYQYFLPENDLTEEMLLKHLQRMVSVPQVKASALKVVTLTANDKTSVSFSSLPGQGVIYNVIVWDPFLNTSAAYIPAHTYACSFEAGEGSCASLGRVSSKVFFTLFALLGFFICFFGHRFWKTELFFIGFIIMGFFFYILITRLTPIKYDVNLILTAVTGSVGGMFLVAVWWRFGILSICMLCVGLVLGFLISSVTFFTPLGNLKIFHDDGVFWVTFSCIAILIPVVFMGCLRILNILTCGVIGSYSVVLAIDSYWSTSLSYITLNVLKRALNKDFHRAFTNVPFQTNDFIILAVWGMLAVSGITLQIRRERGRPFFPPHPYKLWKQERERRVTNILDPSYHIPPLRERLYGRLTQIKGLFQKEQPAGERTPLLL
Sequence of UniProt Q13586 (Q13586 whole entry, looked up): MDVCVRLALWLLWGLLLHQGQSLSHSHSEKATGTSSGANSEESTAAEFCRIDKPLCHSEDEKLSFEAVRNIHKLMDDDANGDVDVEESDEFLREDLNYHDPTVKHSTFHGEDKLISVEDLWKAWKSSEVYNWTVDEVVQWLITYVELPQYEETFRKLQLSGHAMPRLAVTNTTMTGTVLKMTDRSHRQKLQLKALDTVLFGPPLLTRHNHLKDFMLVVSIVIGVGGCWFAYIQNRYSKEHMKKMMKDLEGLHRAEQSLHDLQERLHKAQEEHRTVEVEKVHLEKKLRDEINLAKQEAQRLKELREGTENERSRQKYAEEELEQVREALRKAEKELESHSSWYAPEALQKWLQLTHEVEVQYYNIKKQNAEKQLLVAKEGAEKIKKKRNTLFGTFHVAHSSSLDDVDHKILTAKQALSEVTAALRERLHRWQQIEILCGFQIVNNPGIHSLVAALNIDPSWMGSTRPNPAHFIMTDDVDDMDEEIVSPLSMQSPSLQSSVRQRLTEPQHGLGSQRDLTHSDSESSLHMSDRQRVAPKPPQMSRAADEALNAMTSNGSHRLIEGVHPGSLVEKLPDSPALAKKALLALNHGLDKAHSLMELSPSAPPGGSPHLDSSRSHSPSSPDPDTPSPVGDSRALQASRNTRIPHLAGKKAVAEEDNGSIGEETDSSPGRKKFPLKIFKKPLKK
Sequence of UniProt Q9NRS6 (Q9NRS6 whole entry, looked up): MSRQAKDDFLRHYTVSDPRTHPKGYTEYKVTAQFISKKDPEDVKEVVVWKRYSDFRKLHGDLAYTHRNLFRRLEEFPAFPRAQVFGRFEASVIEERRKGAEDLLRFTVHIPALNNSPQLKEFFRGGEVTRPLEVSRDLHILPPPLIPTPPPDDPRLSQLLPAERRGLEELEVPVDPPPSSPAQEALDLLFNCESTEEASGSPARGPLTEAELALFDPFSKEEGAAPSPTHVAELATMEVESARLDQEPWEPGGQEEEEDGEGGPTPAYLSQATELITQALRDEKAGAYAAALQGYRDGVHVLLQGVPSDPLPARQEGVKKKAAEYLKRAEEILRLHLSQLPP
Sequence of UniProt P51571 (P51571 whole entry, looked up): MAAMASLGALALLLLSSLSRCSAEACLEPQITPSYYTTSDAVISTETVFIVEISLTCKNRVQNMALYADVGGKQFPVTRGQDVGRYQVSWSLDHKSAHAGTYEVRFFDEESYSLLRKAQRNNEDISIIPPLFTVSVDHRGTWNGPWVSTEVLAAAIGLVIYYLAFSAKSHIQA
Sequence of UniProt O60493 (O60493 whole entry, looked up): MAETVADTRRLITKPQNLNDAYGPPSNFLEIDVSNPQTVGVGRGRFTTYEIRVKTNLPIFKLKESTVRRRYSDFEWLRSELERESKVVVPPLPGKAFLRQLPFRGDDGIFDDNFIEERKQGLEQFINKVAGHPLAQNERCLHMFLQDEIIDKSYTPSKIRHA
Sequence of UniProt Q9P289 (Q9P289 whole entry, looked up): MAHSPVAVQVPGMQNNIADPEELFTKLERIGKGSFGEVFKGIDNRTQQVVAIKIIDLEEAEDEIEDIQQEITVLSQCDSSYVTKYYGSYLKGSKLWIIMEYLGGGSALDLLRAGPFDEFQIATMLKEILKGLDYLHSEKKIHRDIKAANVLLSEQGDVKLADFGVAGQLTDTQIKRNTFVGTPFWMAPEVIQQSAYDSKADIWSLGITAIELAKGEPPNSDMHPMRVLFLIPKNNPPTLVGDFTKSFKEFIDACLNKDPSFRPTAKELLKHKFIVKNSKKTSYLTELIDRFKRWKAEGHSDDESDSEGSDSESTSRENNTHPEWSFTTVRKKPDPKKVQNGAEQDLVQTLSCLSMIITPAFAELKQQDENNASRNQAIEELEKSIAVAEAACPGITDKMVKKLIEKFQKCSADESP
Sequence of UniProt Q96BZ9 (Q96BZ9 whole entry, looked up): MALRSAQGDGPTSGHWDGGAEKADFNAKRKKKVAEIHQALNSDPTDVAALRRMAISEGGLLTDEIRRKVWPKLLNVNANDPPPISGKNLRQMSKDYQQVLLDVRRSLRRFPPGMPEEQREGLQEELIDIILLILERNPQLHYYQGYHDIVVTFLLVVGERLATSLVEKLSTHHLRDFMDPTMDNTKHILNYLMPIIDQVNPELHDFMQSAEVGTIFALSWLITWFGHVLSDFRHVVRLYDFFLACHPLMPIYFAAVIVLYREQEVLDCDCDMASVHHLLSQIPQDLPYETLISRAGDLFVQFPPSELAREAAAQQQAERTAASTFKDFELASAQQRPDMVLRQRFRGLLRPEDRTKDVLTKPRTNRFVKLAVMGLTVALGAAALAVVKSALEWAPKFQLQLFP
Sequence of UniProt Q99805 (Q99805 whole entry, looked up): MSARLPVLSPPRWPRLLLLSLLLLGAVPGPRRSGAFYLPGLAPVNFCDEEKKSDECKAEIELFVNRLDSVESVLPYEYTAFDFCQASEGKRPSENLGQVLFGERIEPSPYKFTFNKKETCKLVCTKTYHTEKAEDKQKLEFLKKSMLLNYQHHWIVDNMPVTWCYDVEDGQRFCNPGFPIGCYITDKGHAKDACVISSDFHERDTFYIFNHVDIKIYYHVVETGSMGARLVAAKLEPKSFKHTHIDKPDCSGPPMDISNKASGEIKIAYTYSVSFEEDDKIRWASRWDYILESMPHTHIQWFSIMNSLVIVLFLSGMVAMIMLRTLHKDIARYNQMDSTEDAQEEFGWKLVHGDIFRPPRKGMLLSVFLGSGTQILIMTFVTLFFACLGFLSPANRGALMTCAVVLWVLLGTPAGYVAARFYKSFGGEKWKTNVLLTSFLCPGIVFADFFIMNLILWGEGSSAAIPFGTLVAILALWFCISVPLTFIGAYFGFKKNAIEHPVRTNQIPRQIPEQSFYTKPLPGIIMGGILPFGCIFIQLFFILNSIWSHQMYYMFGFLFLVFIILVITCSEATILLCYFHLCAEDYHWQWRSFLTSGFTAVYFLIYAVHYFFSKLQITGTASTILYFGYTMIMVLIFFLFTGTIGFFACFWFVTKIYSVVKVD
Sequence of UniProt Q6PCB7 (Q6PCB7 whole entry, looked up): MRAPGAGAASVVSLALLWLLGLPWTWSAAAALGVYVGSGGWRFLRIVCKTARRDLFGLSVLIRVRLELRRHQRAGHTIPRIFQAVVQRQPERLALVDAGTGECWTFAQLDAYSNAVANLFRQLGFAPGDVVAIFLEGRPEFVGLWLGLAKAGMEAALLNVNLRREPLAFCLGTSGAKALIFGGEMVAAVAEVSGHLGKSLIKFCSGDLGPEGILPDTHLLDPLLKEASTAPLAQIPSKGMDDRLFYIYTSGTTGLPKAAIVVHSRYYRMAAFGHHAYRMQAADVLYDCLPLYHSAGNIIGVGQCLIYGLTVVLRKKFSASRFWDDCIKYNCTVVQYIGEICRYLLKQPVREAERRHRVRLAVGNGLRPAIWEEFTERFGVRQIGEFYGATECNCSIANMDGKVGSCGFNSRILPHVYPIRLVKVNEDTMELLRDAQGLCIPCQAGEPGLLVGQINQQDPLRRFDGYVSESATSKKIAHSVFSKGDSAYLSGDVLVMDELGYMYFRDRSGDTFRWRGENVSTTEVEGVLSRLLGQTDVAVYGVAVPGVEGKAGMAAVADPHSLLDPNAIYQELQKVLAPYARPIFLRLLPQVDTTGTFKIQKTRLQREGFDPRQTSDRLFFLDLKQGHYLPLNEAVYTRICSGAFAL
Sequence of UniProt Q9H5Q4 (Q9H5Q4 whole entry, looked up): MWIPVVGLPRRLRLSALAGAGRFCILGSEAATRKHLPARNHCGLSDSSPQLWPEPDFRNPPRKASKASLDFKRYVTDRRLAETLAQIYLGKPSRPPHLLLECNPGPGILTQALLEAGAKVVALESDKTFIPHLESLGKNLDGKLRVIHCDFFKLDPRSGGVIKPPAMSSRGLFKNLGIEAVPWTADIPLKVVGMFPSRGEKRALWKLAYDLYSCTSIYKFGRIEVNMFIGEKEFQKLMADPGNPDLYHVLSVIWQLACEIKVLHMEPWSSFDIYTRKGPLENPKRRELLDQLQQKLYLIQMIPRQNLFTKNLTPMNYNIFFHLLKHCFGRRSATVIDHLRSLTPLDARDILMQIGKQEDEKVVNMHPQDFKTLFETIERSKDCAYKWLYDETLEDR
Sequence of UniProt P55061 (P55061 whole entry, looked up): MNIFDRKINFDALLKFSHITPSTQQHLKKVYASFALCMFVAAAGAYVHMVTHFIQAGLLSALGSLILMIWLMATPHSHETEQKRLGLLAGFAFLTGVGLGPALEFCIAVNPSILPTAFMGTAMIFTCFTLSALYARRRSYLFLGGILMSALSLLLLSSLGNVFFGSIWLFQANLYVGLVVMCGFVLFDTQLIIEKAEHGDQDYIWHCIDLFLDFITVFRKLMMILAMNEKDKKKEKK

Row | Target | log2 fold change [1] | log2 fold change (filanesib) | log2 fold change (zotarolimus) | log2 fold change (idasanutlin) | log2 fold change (alisertib) | log2 fold change [2] | log2 fold change (gefitinib) | log2 fold change [3] | log2 fold change (lapatinib) | log2 fold change (pictilisib)
1 | TBC1D5 isoform 2 (UniProt Q92609) | 0.048 | -0.01 | 0.048 | -0.052 | -0.021 | 0.006 | -0.031 | 0.003 | -0.062 | -0.091
2 | TM7SF3 (UniProt Q9NS93) | -0.002 | -0.218 | -0.042 | -0.015 | -0.217 | 0.101 | -0.066 | 0.248 | 0.014 | –
3 | SPTBN1 (UniProt Q01082) | -0.037 | 0.102 | 0.045 | 0.053 | -0.073 | 0.02 | 0.084 | -0.076 | 0.031 | 0.007
4 | TMBIM6 isoform 2 (UniProt P55061) | -0.007 | -0.233 | -0.099 | -0.51 (active) | -0.27 | -0.535 (active) | -0.087 | -0.165 | -0.196 | –
5 | STK39 (UniProt Q9UEW8) | -0.016 | -0.033 | 0.062 | -0.06 | -0.044 | 0.034 | -0.014 | -0.036 | -0.002 | 0.107
6 | STAT3 (UniProt P40763) | 0.063 | -0.031 | 0.086 | -0.003 | 0.013 | 0.023 | 0 | -0.039 | 0.004 | 0.051
7 | STK26 (UniProt Q9P289) | 0.018 | -0.147 | -0.03 | 0.045 | -0.059 | 0.069 | -0.037 | 0.009 | 0.019 | -0.105
8 | TBC1D20 isoform 3 (UniProt Q96BZ9) | 0.026 | -0.023 | 0.136 | -0.184 | -0.089 | 0.102 | 0.148 | -0.032 | -0.03 | -0.073
9 | STIM1 (UniProt Q13586) | 0.048 | -0.123 | 0.041 | 0.02 | -0.029 | -0.218 | 0 | 0.037 | -0.011 | 0.036
10 | TANGO6 (UniProt Q9C0B7) | -0.025 | 0.04 | 0.061 | -0.112 | 0.032 | -0.015 | -0.049 | -0.036 | 0.022 | –
11 | SRFBP1 (UniProt Q8NEF9) | 0.013 | 0.193 | -0.021 | -0.018 | -0.027 | 0.306 | 0.06 | -0.072 | 0.13 | -0.065
12 | TBCD (UniProt Q9BTW9) | -0.017 | -0.063 | 0.049 | -0.091 | -0.078 | -0.006 | 0.022 | 0.023 | -0.024 | 0.04
13 | SRP68 (UniProt Q9UHB9) | 0.024 | 0.066 | 0.043 | -0.036 | -0.029 | 0.016 | 0.008 | -0.126 | -0.011 | -0.054
14 | SNX15 (UniProt Q9NRS6) | -0.166 | 0.151 | -0.034 | 0.108 | -0.027 | 0.019 | 0.126 | 0.032 | -0.139 | 0.018
15 | TIPRL (UniProt O75663) | 0.011 | -0.063 | -0.013 | -0.104 | 0.014 | 0.043 | -0.034 | -0.009 | -0.009 | 0.034
16 | SSX2 (UniProt Q16385) | 0.083 | 0.009 | -0.014 | -0.021 | 0.035 | 0.025 | 0.032 | 0.004 | -0.011 | 0.064

Row | Target | log2 fold change [1] | log2 fold change (filanesib) | log2 fold change (zotarolimus) | log2 fold change (idasanutlin) | log2 fold change (alisertib) | log2 fold change [2] | log2 fold change (gefitinib) | log2 fold change [3] | log2 fold change (lapatinib) | log2 fold change (pictilisib)
17 | SLC38A2 (UniProt Q96QD8) | -0.041 | -0.205 | 0.048 | 0.011 | -0.019 | -0.122 | -0.099 | 0.097 | -0.055 | –
18 | SLC38A9 (UniProt Q8NBW4) | 0.033 | 0.064 | -0.012 | -0.004 | 0 | 0.053 | -0.012 | 0.121 | -0.065 | -0.027
19 | TFB2M (UniProt Q9H5Q4) | -0.044 | -0.074 | -0.001 | -0.055 | 0.011 | 0.006 | 0.002 | 0.037 | -0.001 | -0.021
20 | TBRG4 (UniProt Q969Z0) | 0.062 | -0.551 | -0.007 | -0.021 | 0.032 | -0.274 | -0.121 | 0.073 | -0.051 | -0.036
21 | TM9SF2 (UniProt Q99805) | -0.06 | -0.073 | 0.043 | -0.103 | -0.01 | -0.061 | 0.009 | 0.007 | 0.011 | 0.085
22 | SPIN4 (UniProt Q56A73) | -1.43 (active) | – | – | – | – | – | – | – | – | –
23 | SRSF4 (UniProt Q08170) | -0.085 | 0.234 | 0.053 | 0.207 | -0.137 | -0.04 | -0.014 | -0.089 | 0.137 | -0.007
24 | SUOX (UniProt P51687) | -0.321 | -0.014 | 0.02 | 0.013 | -0.014 | 0.088 | 0.007 | 0.022 | -0.088 | 0.158
25 | SLC35A1 (UniProt P78382) | 0.048 | -0.021 | -0.138 | -0.051 | -0.063 | -0.097 | 0.06 | 0.06 | -0.028 | –
26 | SOX5 (UniProt P35711) | -0.087 | -0.08 | -0.058 | 0.006 | -0.089 | -0.055 | -0.012 | 0.105 | 0.051 | –
27 | SLC29A3 (UniProt Q9BZD2) | 0.009 | -0.258 | -0.015 | -0.113 | 0 | -0.08 | -0.08 | 0.019 | -0.118 | –
28 | SLC27A1 (UniProt Q6PCB7) | -0.263 | 0.118 | 0.064 | -0.038 | 0.004 | 0.069 | 0.016 | -0.031 | 0.014 | –
29 | SUPT5H (UniProt O00267) | 0.02 | -0.005 | 0.042 | -0.062 | -0.003 | 0.058 | 0.028 | 0.027 | -0.006 | 0.05
30 | SNX3 (UniProt O60493) | -0.049 | 0.012 | 0.022 | 0.075 | 0.074 | -0.08 | 0.01 | 0.056 | -0.026 | -0.03
31 | SSR4 (UniProt P51571) | -0.015 | -0.052 | 0.036 | -0.012 | -0.004 | 0.08 | -0.023 | 0.047 | -0.05 | 0.106

Reference: the supplement of paper PMC10849652
